# Compound activity deposited in PubChem BioAssay by National Center for Advancing Translational Sciences (NCATS).
# Pf growth 96h – inhibits malaria parasite growth, 96 h; P. falciparum luciferase reporter growth, 96 h; Potency, µM (doses to about 28.7 µM), without a hit: at the highest dose activity change, negative = inhibition, usual class: inhibitors; 320,000 compounds, 6.9% hits; AID 504834; also: potency is read from the fitted curve at half-maximal effect; % is scaled to controls: 0 for no effect and ±100 for the full control effect
#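 Two-generation exposure (96 h) targets delayed-death phenotype. Reporter parasites carrying integrated firefly luciferase, in red cells at 2% hematocrit and 0.05% parasitemia final, kept at 37 C, 5% CO2; luminescence loss indicates inhibition.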
# Shiga inhibitor – blocks Shiga toxin action in Vero cells. Vero cells, Shiga toxin protein synthesis inhibition reporter. inhibition, % at 38.7 µM. 290,000 compounds, 9.2% hits; in the data active = inhibition mostly above about 28%, no sharp cut-off; inactive = mostly below about 43%; also: 0% is about no effect
# Giardia FBPA inh – blocks Giardia fructose-bisphosphate aldolase activity; purified Giardia FBPA; Potency, µM (doses to about 59.6 µM), inactives show top-dose activity, negative = inhibition, actives largely listed as inhibitors; 290,000 compounds, 0.71% hits; also: potency is read from the fitted curve at half-maximal effect; % is scaled to controls: 0 for no effect and ±100 for the full control effect; nearly all actives have a fitted effect of over 55% in size
# Target sequence (A8B2U2 whole entry, looked up): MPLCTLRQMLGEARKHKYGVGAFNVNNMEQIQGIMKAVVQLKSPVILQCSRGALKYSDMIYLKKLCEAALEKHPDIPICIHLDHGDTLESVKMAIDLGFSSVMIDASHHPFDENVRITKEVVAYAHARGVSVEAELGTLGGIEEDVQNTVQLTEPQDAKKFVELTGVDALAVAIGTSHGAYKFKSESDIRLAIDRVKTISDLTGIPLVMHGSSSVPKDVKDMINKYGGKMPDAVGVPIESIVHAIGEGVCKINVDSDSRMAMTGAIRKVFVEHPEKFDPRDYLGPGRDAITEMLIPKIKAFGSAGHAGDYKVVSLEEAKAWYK
#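 Giardia FBPA (40 nM reagent) was preincubated 10 min at RT with compound (up to 57.5 uM final), then substrate plus GAPDH/TPI/NAD/arsenate coupling system with diaphorase/resazurin was added; resorufin fluorescence (525/598 nm) was read after 20 min.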
# CHX counter – affects cycloheximide protein synthesis inhibition readout, counter-screen | cell reporter, cycloheximide protein synthesis inhibition counterscreen | max response, % | 300,000 compounds, 12% hits | AID 2314; in the data active = max response mostly above about 13%, no sharp cut-off; inactive = mostly below about 14%; also: read at 38.3 µM for the half of the compounds with a filed dose; 0% is about no effect
# Pf growth 48h – P. falciparum growth inhibition at 48 hours (one generation) | P. falciparum luciferase growth in erythrocytes, 48 h | Potency, µM (highest dose often 28.7 µM), without a hit: at the top dose activity change, negative = inhibition, most hits filed as inhibitors | 310,000 compounds, 5.9% hits; also: potency is read from the fitted curve at half-maximal effect; % is scaled to controls: 0 for no effect and ±100 for the full control effect
#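 Luminescence readout; reporter = integrated firefly luciferase in P. falciparum. RBC culture at 2% hematocrit, 0.1% parasitemia final, 37 C/5% CO2; decreased signal taken as growth inhibition.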
# NS1 function inh – influenza NS1 inhibition. 270,000 compounds, 0.4% hits. Potency, µM (highest dose often 46.1 µM), for inactives: at the highest dose activity, positive = more growth; calls by dose curve; also: potency is read from the fitted curve at half-maximal effect; actives are rising curves; nearly all actives have a fitted effect of over 50% in size
#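 Growth recovery, yeast-based: influenza A NS1 expressed in S. cerevisiae causes slow growth, and suppressors are detected by OD600. The parent strain without NS1 is used as positive control.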
# Numbers without * were called inactive; ? = inconclusive; . = not tested or not shown; + = active, no number; [ ] = dose if it differs, or a comment. Most compounds without a hit are left out; they make up all but 21% or so of the library. Unless noted, calls follow the shape of the dose curve; as a rule, active = well fitted curve in the direction sought with a large enough effect; inconclusive = small, poorly fitted or top-dose-only effect, or another doubt; inactive = no such curve, though single readings can be large; an effect the other way counts as inactive or inconclusive.
SMILES,Pf growth 96h,Shiga inhibitor,Giardia FBPA inh,CHX counter,Pf growth 48h,NS1 function inh
Cc1ccc(C(=O)Cn2cnc3ccccc3c2=O)cc1C,.,104*,-15%,64*,13%,-94%
O=C(N/N=C/c1ccc([N+](=O)[O-])o1)C1CCCC1,?,1,.,1,?,-12%
CC(C)C[C@H](N)C(=O)O,.,.,.,.,.,1%
Cc1ccc(S(=O)(=O)N(C)C)cc1NC(=O)CN1CCN(Cc2ccccc2)CC1,-15%,-12,5%,-4,3%,.
Cc1sc2nc(SCC(=O)NCc3ccco3)n(Cc3ccccc3)c(=O)c2c1C,.,19,0%,14,10µM*,2%
CN(c1ccccc1)S(=O)(=O)c1cc(C(=O)NCCCn2ccnc2)ccc1Cl,-29%,.,.,.,?,.
COC(=O)NNC(=O)c1ccccc1OC,-15%,-12,6%,-4,24%,0%
Cc1cc(=O)oc2c3c(cc(OCC(=O)NC4CC4)c12)OC(C)(C)CC3,15µM*,-4,-8%,1,?,15%
Cc1ccc(NC(=O)CN(C)CC(=O)N(CC(C)C)c2c(N)n(CC(C)C)c(=O)[nH]c2=O)c(C)c1,-2%,.,.,.,?,.
COc1ccccc1C(=O)Nc1ccnn1C1CCN(CCCc2ccccc2)CC1,12%,-6,8%,-3,-3%,-13%
CC[C@@H](C)[C@@H](CO[C@@H](Cc1ccccc1)C(=O)N[C@@H](CCS(C)(=O)=O)C(=O)OC(C)C)NC[C@@H](N)CS,.,-7,-16%,12,.,.
C/C(=N\NC(=O)c1nonc1N)c1cccs1,13%,+,?,23*,32%,1%
CN(C)CCNC(=O)C1CCN(S(=O)(=O)c2ccc3ccccc3c2)CC1,-18%,-16,.,0,50%,-3%
COc1ccc(OC)c(C(C)NC(=O)C23CC4CC(CC(C4)C2)C3)c1 (configuration not stated),-21%,.,0%,-5,-5%,-18%
Cc1cc(C(=O)N2CCc3c([nH]c4ccccc34)C2c2cccc(Cl)c2)nn1C (configuration not stated),12µM*,50*,15%,45*,?,4%
Cn1c(SCC(=O)NC2CCCC2)nnc1C(F)(F)F,18%,.,.,.,13%,.
O=C(N1CCN(Cc2ccccc2)CC1)C(Cl)(Cl)Cl,44%,14,2%,6,10µM*,-3%
CC(C)N1CCC(N2CCN(CCCc3ccccc3)CC2CCO)CC1 (configuration not stated),?,13,6%,-1,?,2%
CCN(CC)c1ccc(/C=N/NC(=O)c2cc3ccccc3[nH]2)cc1,-53%,28,2%,20*,-4%,-18%
CCO[C@@H]1OC(C(=O)N2CCN(Cc3ccc4c(c3)OCO4)CC2)=C[C@H](c2csc3ccccc23)[C@H]1CCCO,2.1µM*,-11,-26%,7,?,-17%
Cc1cc(NC(=O)c2nn(C)c(C)c2Br)no1,191%,81*,.,45*,171%,-6%
COc1ccccc1C(=O)O/N=C(/c1ccncc1)c1ccc([N+](=O)[O-])cc1,5.2µM*,-7,-2%,-3,?,-4%
CC(CC(=O)c1cccs1)CC(=O)c1cccs1,141%,+,-9%,56*,119%,-6%
COc1ccc(OCC(=O)Nc2cccc(C(C)=O)c2)cc1,26%,-9,1%,-1,.,-13%
O=C(CN1C(=O)c2ccccc2C1=O)Nc1ccccc1C(=O)N1CCCC1,-100%,-6,3%,-2,18%,2%
SMILES,Pf growth 96h,Shiga inhibitor,Giardia FBPA inh,CHX counter,Pf growth 48h,NS1 function inh
CCC1(c2ccccc2)C(=O)NC(=O)N(C(=O)c2ccccc2)C1=O (configuration not stated),-25%,.,.,.,-11%,.
O=C(c1noc2c1CCCCC2)N1CCOCC1,31%,-16,0%,-2,22%,2%
COc1ccc(-n2nc(C(=O)NCC(=O)Nc3ccc(F)cc3)c3ccccc3c2=O)cc1,4%,-8,11%,-2,12µM*,-9%
COc1ccc(/C=N/NC(=O)c2ccc(-c3ccccc3)cc2)cc1O,-2%,9,2%,0,7%,3%
COc1ccccc1CNc1nc(-c2cc(C)n(C)c2C)cs1,-64%,-7,?,-1,?,.
Cc1cc(NC(=O)c2ccc(NC(=O)C(C)Oc3ccccc3)cc2)no1 (configuration not stated),.,1,-6%,9,6.6µM*,-2%
CCCn1nnc(NC(=S)NC(=O)Cc2ccccc2)n1,?,19,?,7,?,11%
Cc1ccc2c(c1)N(CC(=O)NCCCN1CCOCC1)C(=O)C(C(C)C)O2 (configuration not stated),24%,.,.,.,0%,.
CC(C)c1ccc(N(CC(=O)NCc2ccco2)C(=O)CCC(=O)Nc2nccs2)cc1,-23%,-7,2%,3,?,12%
C1CCC(C(CC2CCCCN2)C2CCCCC2)CC1 (configuration not stated),4.1µM*,-22,3%,-8,3.7µM*,-16%
CCCCN(C)CCNC(=O)Cn1c(=O)sc2ccccc21,8.3µM*,4,2%,-3,.,0%
Oc1cc(NCCc2cccnc2)cc2cccnc12,8.3µM*,.,.,.,12µM*,.
CC(NC(=O)c1ccc(Br)o1)C1CC2CCC1C2 (configuration not stated),1µM*,-2,-3%,-1,-8%,-20%
CC1CCN(C(=O)C(C)c2ccc([N+](=O)[O-])cc2)CC1 (configuration not stated),-2%[5.75 µM],12,7%,-2,-17%,.
Cc1ccccc1C(=O)N1CCc2ccccc2C1,-29%,43,15%,19*,-65%,-94%
Cc1[nH]c2ccccc2c1/C=N/NC(=O)c1cccs1,79%[1.15 µM],100,-15%,51*,22%,-1%
NNC(=O)c1ccc(COc2cccc3cccnc23)cc1,4%,75,0%,32*,-51%[5.75 µM],.
O=C(c1cnccn1)N1CCc2c([nH]c3ccccc23)C1c1cccc(Cl)c1 (configuration not stated),?,27*,-4%,12*,?,-1%
CCN(CC)C(=O)c1cc(-c2ccc3c(c2)OCO3)on1,?,77*,1%,62*,160%,1%
O=C(/C=C\c1cccs1)c1c(O)ccc2ccc(=O)oc12,?,-13,0%,-5,-10%,-29%
COc1ccc(N(C)S(=O)(=O)c2cccc(C(=O)Nc3nc(C)cs3)c2)cc1,?,.,.,.,13µM*,.
NC(=S)N/N=C/c1ccc(-c2ccc(Cl)c(Cl)c2)o1,.,33,-20%,20*,.,-52%
CCOC(=O)C1=NN(c2ccccc2C)C2=NC(C)=C(C(=O)OC)C(c3cccc(OC)c3)N12 (configuration not stated),?,4,-10%,8,-3%,-28%
Cn1c(-c2ccccc2)cnc1N,?,35,.,29*,?,9%
O=C(CSc1nnc(SCc2ccccc2)s1)N/N=C/c1c(Cl)cccc1Cl,-20%,0,6%,4,51%,4%
